# Assay results: PubChem BioAssay
# Tested on: Human papillomavirus type 1a protein E7 (residues 44-93)
# Test: small molecules binding HPV E7 44-93 – biochemical, small-molecule microarray, residues 44-93, 635 nm fluorescence, primary screen (AID 1108);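 also: E7 fragment applied at 1 µg/mL in TBST for 1 h at 4 C; score combines spot fluorescence with its signal to noise ratio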
# Conditions: fluorescence 635 nm, higher = more signal
row,Compound,composite z-score
1,C=CCN1C(=O)[C@@]2(O[C@@H](CCO)[C@H]([Si](C)(C)c3ccc(OC)cc3)[C@H]2C)c2cc(NC(C)=O)ccc21,0.128
2,O=C1O[C@@H](c2ccccc2)[C@@H](c2ccccc2)N2[C@@H](c3ccc(O)cc3)[C@]3(C(=O)Nc4ccc(C#CCCO)cc43)[C@@H](C(=O)N3CCCCCCC3)[C@H]12,0.777
3,NC(=O)[C@]1(Cc2ccccc2)N=C(c2ccc(OCCCO)cc2)O[C@@H]1c1ccccc1,1.33
4,O=C1O[C@H](c2ccccc2)[C@H](c2ccccc2)N2[C@H]1[C@@H](C(=O)NC[C@H](O)c1ccccc1)[C@]1(C(=O)Nc3ccc(C#CC4=CCCCC4)cc31)[C@H]2c1ccc(O)cc1,1.38
5,C=C[C@H](C)[C@H](O)c1ccc(OCCO)cc1,-2.7
6,O=S(=O)(NCCCO)c1ccc(Br)cc1,0.54
7,O=C1c2ccccc2[C@](Cc2ccccc2I)(C(=O)O)[C@H](c2ccc(CO)cc2)N1Cc1ccccc1C(F)(F)F,1.46
8,CCOC(=O)C1=C[C@@H](C(C)(C)C)N(S(=O)(=O)c2ccc(C)cc2)[C@H]1c1ccc(Cl)c(Cl)c1,1.34
9,COCC1=C([C@H](O)CCc2ccccc2)[C@H](CO)[C@@H]2C(=O)N(Cc3ccccc3)C(=O)[C@@H]2C1,-0.0325
10,C[N+](C)(C)CCCC[C@@H]1NC(=O)[C@H]2C[C@@H](C(=O)O)[C@@H](c3cccc(OCCO)c3)N2C1=O,1.47
11,COc1ccc([Si](C)(C)[C@H]2[C@H](CC(=O)N3CCC[C@H]3CO)O[C@@]3(C(=O)N(Cc4cccc(N5CCC5=O)c4)c4ccccc43)[C@@H]2C)cc1,1.41
12,C=CCNC(=O)[C@H]1[C@@H]2C(=O)O[C@@H](c3ccccc3)[C@@H](c3ccccc3)N2[C@@H](c2ccc(OCCO)cc2)[C@]12C(=O)N(C(=O)OCCOC)c1ccc(C#CC3(O)CCCCCC3)cc12,1.18
13,CCCCN1CC=CC23O[C@@H]4C=CCCOC(=O)C4[C@H]2C(=O)N(CCCO)[C@@H]3C1=O (stereo not given in full),-0.73
14,O=C(N1CCCCC1)[C@]1(CCS(=O)(=O)c2ccccc2)N=C(c2ccc(OCCCO)cc2)O[C@@H]1c1ccccc1,0.876
15,O=C1c2ccccc2[C@@]2(Cc3ccccc3N(Cc3ccccc3)C2=O)[C@H](c2ccc(CO)cc2)N1Cc1ccccc1C(F)(F)F,-0.648
16,CC(C)C(=C=CC[C@H](O)c1ccccc1OCCO)CCO,1.31
17,C=CCC(OC(C)=O)[C@@H]1[C@@H](N(Cc2cc3ccccc3o2)C(=O)c2ccc(C)cc2)c2cc(OCCCO)ccc2N1C(=O)c1ccc(-c2ccccc2)cc1 (stereo not given in full),0.182
18,CC(C)(C)OC(=O)CC[C@@]1(C(=O)NCC(O)CO)N=C(c2ccc(OCCCO)cc2)O[C@@H]1c1ccccc1 (stereo not given in full),1.36
19,CCOC(=O)C1=CC[C@@H](c2cccc(Cl)c2)N(S(=O)(=O)c2ccc(C)cc2)[C@H]1c1ccc(C#N)cc1,1.41
20,COC(=O)[C@@]1(Cc2ccc(OC)cc2)[C@H]2c3cc(C(=O)N(C)C)n(Cc4ccc(OC)c(OC)c4)c3C[C@H]2CN1C(=O)c1ccccc1,1.46
21,OCCCc1cc[n+](Cc2cccc(OC(F)(F)F)c2)cc1,1.47
22,O=C1O[C@@H](c2ccccc2)[C@@H](c2ccccc2)N2[C@@H](c3ccc(O)cc3)[C@]3(C(=O)Nc4ccccc43)[C@@H](C(=O)N3CCCCCCC3)[C@H]12,1.47
23,COCCCNC(=O)[C@@]1(C)c2ccccc2C(=O)N(Cc2ccccc2)[C@H]1c1ccc(CO)cc1,1.38
24,COc1ccc([Si](C)(C)[C@H]2[C@H](CCO)O[C@@]3(C(=O)N(Cc4ccccc4)c4ccc(N5C(=O)COc6ccccc65)cc43)[C@@H]2C)cc1,-1.13
25,C=C(C)[C@@H]1CC=C(C(O)C2C=CC3C(=O)N(Cc4ccccc4)C(=O)C3N2n2cnnc2)CC1 (stereo not given in full),0.146
26,C=C(CCCC)C(=O)CC[C@H](OC(=O)c1ccccc1-c1ccccc1C(=O)O)c1ccc(CO)o1,1.42
27,O=C1C2C=CC(C(O)C3CC=CCC3)N(n3cnnc3)C2C(=O)N1Cc1ccccc1 (stereo not given),-0.318
28,C=CCC(OC(C)=O)[C@@H]1[C@@H](N(Cc2cc3ccccc3o2)C(=O)c2ccc(-c3ccccc3)cc2)c2cc(OCCCO)ccc2N1C(=O)Cc1ccc2ccccc2c1 (stereo not given in full),0.006
29,O=[N+]([O-])c1ccc(C[n+]2ccc(CCCO)cc2)o1,1.15
30,CC(c1ccccc1)C(O)C1C=CC2C(=O)N(Cc3ccccc3)C(=O)C2N1n1cnnc1 (stereo not given),1.12
